Results from ChEMBL document CHEMBL3988442, “University of Dundee, Small-Polar-MMV Screening Library” (2021).
Out of some 48,000 compounds screened, about 13,000 (27%) showed an effect of 50% or more. Some of the results follow.

Tested on: Wolbachia pipientis
Test: Anti-Wolbachia Cell-Based Screen
Format: functional
Parameters: scale not given: in the data most compounds retested in dose-response had high values
Conditions: 5 µM

Row | Compound | Percent Effect [%]
1 | CC(NC(=O)Cn1cc(-c2ccccc2)cn1)C1CC1 (stereo not drawn) | 82.35
2 | Cn1cc(CN2CC3(CCN(C(=O)c4cscn4)C3)C2)cn1 | 2.986
3 | COCCN1C[C@H]2CC[C@@H]1CN(C(=O)c1ccc(Cl)cc1)C2 | 3.109
4 | FC(F)(F)c1cc(C2CCCN(c3cnccn3)C2)n2ccnc2n1 (stereo not drawn) | 112.2
5 | CSC1=Nc2c(cnn2-c2ccc(Cl)cc2)C2=NCCCN12 | 101
6 | Cn1cc(N2CC3(CCN(CC4CC4)C3)CC2=O)cn1.O=C(O)C(F)(F)F (stereo not drawn) | 3.9
7 | CN(C)CCOc1ccccc1N1CCN(C(=O)c2ccoc2)CC1 | -4.916
8 | CSCCN1CCN(c2nc(N)ncc2C)CC1 | -15.55
9 | COc1ccc(OC)c(C2CCN(c3ccc4cc[nH]c4n3)C2)c1 (stereo not drawn) | 5.101
10 | CCc1cc(NCc2ccc(-n3cncn3)c(C)c2)n(C)n1 | -10.44
11 | O=C(NC1(c2cccc(F)c2)CCOCC1)c1cc[nH]n1 | -5.45
12 | O=C(Nc1ccc2c(c1)OCO2)N1CCN(CCn2ccnc2)CC1 | -13.91
13 | Cc1nc(C2CCCN(C(=O)c3cccc4c3OCO4)C2)no1 (stereo not drawn) | 12.92
14 | Cc1cn(Cc2nc(CC(C)C)nn2-c2ccccn2)c(=O)[nH]c1=O | 5.875
15 | CN(C)c1ncc(C(=O)N2C[C@H]3C[C@H](Oc4ccccc4)C[C@H]3C2)cn1 | 125.1
16 | COc1cccc(/C=C/CCN2CCN(S(C)(=O)=O)CC2)c1 | -6.634
17 | C[C@@H]1CN(Cc2cc(C3CCCCC3)no2)CC[C@@]1(O)C1CC1 | 9.24
18 | COC(=O)c1cccc(-c2c[nH]c(C)n2)c1 | -9.245
19 | Cc1nc(CN2CCc3nn(C(C)C)c(=O)cc3C2)oc1C | -3.167
20 | Cc1cc(C)n(Cc2ccc(C(=O)NCCN3CCOCC3)cc2)n1 | 0.4084
21 | c1ccc(Cn2cc(CNC3CCc4ncnn4C3)cn2)cc1 (stereo not drawn) | 1.382
22 | CC(C)C[C@H](NC(=O)c1cc(-c2cccn2C)n[nH]1)C(N)=O | 6.399
23 | CCc1nc(CNc2ccc(-c3nc(C4CC4)no3)cn2)no1 | -0.6483
24 | O=C(NCCNc1ncccn1)N1CCSCC1 | -3.552
25 | CCCn1cc(Cl)c(C(=O)N2C[C@@H](O)[C@H](Oc3ccccc3)C2)n1 | 77.97

Row | Compound | Percent Effect [%]
26 | CC(C)Oc1ncnc2c1CCN(Cc1ccc(F)cc1)CC2.O=C(O)C(F)(F)F | 2.897
27 | Cc1cnc(CCNC(Cc2ccncc2)C(F)(F)F)s1 (stereo not drawn) | 4.089
28 | O=C(Nc1nncs1)N1CCCN(C2CCCCC2)CC1 | -4.459
29 | CC(=O)NCC(=O)N1CCc2c(CNc3ncccn3)cncc2C1.Cl | -3.566
30 | CN(C)C(=O)CN1C[C@@H]2CC[C@H](C1)N(Cc1ccc(Cl)cc1Cl)C2 | -35.05
31 | Cc1nc(NC(=O)NC2CC(=O)N(C)C2)nn1C(C)C (stereo not drawn) | -15.27
32 | COCC(=O)N1CCN(C)c2ncccc2C1 | 4.839
33 | Cc1cc(C(=O)N[C@H](C)c2onc(-c3cccnc3)c2C(=O)O)c(C)o1.Cl | -10.14
34 | O=C(Nc1ccccc1OCc1ccccn1)NC1CCOCC1 | 8.72
35 | COCc1cc(O)nc(C2CCCN(Cc3ccc(F)cc3)C2)n1 (stereo not drawn) | 105.5
36 | NC(=O)c1c[nH]nc1NC(=O)c1ccc(Cl)cc1 | 91.07
37 | CCc1ccc(CN2C[C@@H]3COC[C@H](NS(C)(=O)=O)[C@@H]3C2)o1.O=C(O)C(F)(F)F | 136.7
38 | O=C(O)C(F)(F)F.O=C1NC2(CCN(C(=O)N3CCOCC3)CC2)CC1c1cccnc1 (stereo not drawn) | 179.1
39 | CCN1CCCCC1C(=O)N1CCN(C(=O)OC)CC1 (stereo not drawn) | 100.7
40 | NC(=O)c1cccc2nc([C@H]3CCN(Cc4ccccn4)C3)[nH]c12 | -3.203
41 | CC(C)N(C)CC(=O)N1CCCC(n2ccnc2)C1 (stereo not drawn) | -10.62
42 | COC(=O)CN1CCN(c2cccc(C)c2)CC1 | -56.86
43 | Cc1ccccc1C1CCN(CCn2cc(-c3cccc(O)c3)nn2)C1 (stereo not drawn) | -0.06043
44 | Cc1ccoc1C(=O)N1CC(C(=O)N2CCOCC2)C2(CCOCC2)C1 (stereo not drawn) | -39.43
45 | CO[C@H]1CCN(Cc2cccc(C)n2)[C@@H]2CN(Cc3cccnc3)C[C@H]12.O=C(O)C(F)(F)F.O=C(O)C(F)(F)F.O=C(O)C(F)(F)F.O=C(O)C(F)(F)F | -9.589
46 | CCNc1ccnc(NC2CCN(S(C)(=O)=O)CC2)n1 | 1.929
47 | O=C(c1ccc[nH]1)N1CCc2cc(S(=O)(=O)N3CCOCC3)ccc2C1 | 106.5
48 | CS(=O)(=O)NC1CCN(C(=O)NCC2CCCO2)CC1 (stereo not drawn) | -8.8
49 | COC(=O)N1CC(C)=C(C)CN1C(=O)Nc1cccc(Cl)c1 | 127.6
50 | CCC(C)NC(=O)c1ccc(CNC(=O)COC)cc1 (stereo not drawn) | 4.124

Row | Compound | Percent Effect [%]
51 | Cc1cc(C2CCCN(C(=O)c3c(C)nn4cccnc34)C2)n[nH]1 (stereo not drawn) | -1.385
52 | NC(=O)C1CN(C(=O)Nc2ccccc2Oc2ccccc2Cl)CCO1 (stereo not drawn) | 94.62
53 | Cc1cc(C)cc(C2(C(=O)NCC3CCN(CC(F)(F)F)C3)CC2)c1 (stereo not drawn) | 144.8
54 | O=C(C1=CCCC1)N1C[C@@H]2COC[C@]2(COCC2CC2)C1 | 119
55 | COc1cc2nc(C)n(CC(=O)O)c(=O)c2cc1OC | 17.35
56 | CCc1[nH]c2c(CNc3cc(C)nc(NC)n3)cc(C)cc2c1C | 7.086
57 | Cc1cc2ccccc2n1CCC(=O)N1CCC[C@H]1C(N)=O | -2.793
58 | Cc1ccc2c(c1)C1(CCN(C(=O)C3CC3)CC1)CC2N1CCOCC1.O=C(O)C(F)(F)F (stereo not drawn) | 4.954
59 | O=C(NCCNc1ccc(Br)cn1)c1ccc(O)cc1 | -11.29
60 | CCOC(=O)[C@@H]1[C@@H](OC)C(=O)N(C)C12CCN(C(=O)C(CC)CC)CC2 | 108.6
61 | COC(=O)c1ccc(N2CCN(CCC#N)C(C)C2)cc1 (stereo not drawn) | 9.254
62 | O=C1NCCN1CCNCC1(O)CCCN(CCC2CCCCC2)C1=O (stereo not drawn) | -3.271
63 | CC(C)c1cc(C(=O)N2CCc3ccccc3C2C(=O)O)n(C)n1 (stereo not drawn) | 5.563
64 | CN(CCc1ccccn1)C(=O)Nc1cccnc1N1CCCC1 | -10.3
65 | COCCN1CCN(Cc2c(C)noc2C)Cc2ccc(C)nc21.O=C(O)C(F)(F)F.O=C(O)C(F)(F)F | -3.796
66 | Cc1cccc(N(CCC(N)=O)C(=O)c2cnccn2)c1 | -11.19
67 | Cc1ccc(CN2CC[C@@H](N3CCOCC3)[C@@H]2Cc2cccnc2)o1.O=C(O)C(F)(F)F.O=C(O)C(F)(F)F.O=C(O)C(F)(F)F | -6.789
68 | COC(=O)C(C)(C)NC(=O)C1CC(=O)N(CC(F)(F)F)C1 (stereo not drawn) | 83.67
69 | CCn1ncnc1C(NC(=O)CC1CCN(C(C)C)CC1)C1CC1 (stereo not drawn) | -0.6358
70 | CN(C)CC1CN(Cc2cccc(C#N)c2)Cc2nccn2C1.O=C(O)C(F)(F)F.O=C(O)C(F)(F)F (stereo not drawn) | 95.93
71 | Cc1[nH]c(=O)sc1S(=O)(=O)N1CCCC1C(=O)NCc1ccsc1 (stereo not drawn) | 1.823
72 | COc1cc(C(=O)NS(=O)(=O)c2ccc(C#N)cc2)ccc1C | 127.1
73 | Cc1cnc(CC2COCCN(C(=O)c3cncs3)C2)cn1 (stereo not drawn) | 133.5
74 | O=C1O[C@@H]2CN(C3CCOCC3)C[C@@H]2N1CCc1cccc(Cl)c1 | -15.11
75 | CNC(=O)C(C)CN(C)C(=O)Nc1cc(-n2cccc2)ccc1F (stereo not drawn) | 4.281

Row | Compound | Percent Effect [%]
76 | CC(C)C(=O)NCc1ccc(-n2cncn2)nc1 | -6.912
77 | Cc1cnn(C2CCCN(C(=O)c3ccc(N4CCCC4)nc3)C2)c1 (stereo not drawn) | 85.57
78 | CNc1snc(C)c1C(=O)N1CCCC(n2ccnc2C(C)C)C1 (stereo not drawn) | 1.946
79 | CN1C(=O)CO[C@H]2CN(C(=O)Nc3ccc(F)cc3)C[C@H]21 | -3.92
80 | c1ccc2c(CC3CN(Cc4nccs4)CCO3)cccc2c1 (stereo not drawn) | -0.1296
81 | O=C(c1ccccc1-c1nc[nH]n1)N1CCOC(C(F)(F)F)C1 (stereo not drawn) | -3.819
82 | O=C(N1CCOCC1)N1CC[C@H]2[C@@H]1CCC(=O)N2c1ccccc1 | -0.9647
83 | CC1=N[C@@]2(CC[C@@H]3CN(C(=O)NCC(C)C)C[C@@H]32)C(=O)N1C | 7.686
84 | CC(=O)c1ccc(-c2cnn(CC(=O)Nc3ccnn3C)c2)nc1 | -6.817
85 | CCc1ncc2c(n1)CN(C(C)C(=O)N1CCOCC1)CC2 (stereo not drawn) | -13.62
86 | CO[C@@H]1CN(c2ccccc2)S(=O)(=O)[C@@]12CCNC2 | 127.8
87 | Cc1cnc(-c2nc(C3CCN(Cc4ccccc4O)CC3)no2)cn1 | 140.6
88 | CNC(=O)c1cc2c(nc1N(C)C)CCN(S(=O)(=O)C1CC1)CC2.O=C(O)C(F)(F)F | -2.828
89 | CNC(=O)C(c1cccc(Cl)c1)C(C)C (stereo not drawn) | -9.115
90 | Cc1ncc(CNC(=O)CCc2c(C)noc2C)c(C2CCCN2C)n1 (stereo not drawn) | 116.8
91 | CCn1cc(CN(C)C(=O)C(c2ccccc2C)N(C)C)cn1 (stereo not drawn) | 1.037
92 | O=C(NCCNc1ccc(C(F)(F)F)cn1)c1ccc(Br)cc1F | 1.294
93 | Cn1cccc1C(=O)N1C[C@H](OCC2CCOCC2)[C@H]2COC[C@H]21 | -0.3996
94 | COCCc1noc(CNC(=O)C2CC(=O)N(C(C)(C)C)C2)n1 (stereo not drawn) | -10.49
95 | Cc1ccc(-c2cccc(N3CCC(NC4CCOCC4)CC3)c2)cc1 | 106.4
96 | Cc1csc(CCNC(=O)C2CCOC2)n1 (stereo not drawn) | 0.3325
97 | COCCN(Cc1cccs1)C(=O)c1ccc(=O)n(C)c1 | -19.51
98 | CS(=O)(=O)N1CCC(Oc2ccc(C(=O)NC3CCCC3)cc2Cl)CC1 | -48.27
